Assay outcomes from PubChem.
CtBP-E1A blk – qHTS Assay for Inhibitors of the CtBP/E1A Interaction; AID 651724, 2012; AlphaScreen GST-E1A/His-CtBP binding, 1536-well; active compounds read low; hit rate 0.49% among 340,000; activity change, % (test concentration not listed); CtBP / adenovirus E1A interaction (AlphaScreen)
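AlphaScreen with 125 nM GST-E1A and 125 nM His-CtBP (5X stocks) in Tris pH 8.0, 300 mM NaCl, BSA, Tween 20, TCEP. Compounds preincubated 2 h at 37 deg C, then glutathione donor/nickel acceptor beads added for 1 h at 37 deg C in dark.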
PI5P4K alpha inh – qHTS for Inhibitors of phosphatidylinositol 5-phosphate 4-kinase (PI5P4K). PI5P4Kalpha enzyme, ADP-Glo luminescence, 60 min; active compounds read low. hit rate 1.2% among 330,000. AID 652105, 2013. max response, %; active = max response of -50% or lower; inconclusive = between -30% and -50%; inactive = -30% or higher; also: value at the top dose of about 77 µM
Target sequence (P48426 whole entry, looked up): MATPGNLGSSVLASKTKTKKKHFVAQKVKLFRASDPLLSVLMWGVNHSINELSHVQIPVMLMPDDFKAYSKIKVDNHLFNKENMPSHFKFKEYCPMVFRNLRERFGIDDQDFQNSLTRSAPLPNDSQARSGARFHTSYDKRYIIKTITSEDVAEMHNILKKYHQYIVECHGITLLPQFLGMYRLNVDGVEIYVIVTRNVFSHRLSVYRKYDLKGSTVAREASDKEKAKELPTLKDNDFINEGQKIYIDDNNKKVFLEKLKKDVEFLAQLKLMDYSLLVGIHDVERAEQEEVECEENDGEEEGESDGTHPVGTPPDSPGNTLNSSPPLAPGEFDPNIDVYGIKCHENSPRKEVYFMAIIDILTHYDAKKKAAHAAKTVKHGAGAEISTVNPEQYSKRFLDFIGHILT
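Reactions run in 0.038 M HEPES pH 7.4, 0.28 mM EGTA, 0.1% CHAPS and 5% DMSO, with PI5P4Kalpha, substrate, compound and 5 microM ATP final, one hour at room temperature. Readout is ADP-Glo luminescence.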
Six1-Eya2 inh – qHTS Assay for Inhibitors of the Six1/Eya2 Interaction | Homeobox protein SIX1 (Homo sapiens) + Protein phosphatase EYA2 (Homo sapiens), … | AlphaScreen GST-Six1/His-Eya2 binding, biochemical; active compounds read low | activity change, % (test concentration not listed) | hit rate 0.56% among 360,000
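AlphaScreen luminescence read after one hour at 37 °C in darkness. Pin-transferred compounds met GST-Six1 and His-Eya2 protein (5X stock 250 nM/500 nM) plus glutathione donor and Ni-chelate acceptor beads (5X, 50 ug/mL).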
PI4K2A block – qHTS for small molecular inhibitors of PI4K2A. Phosphatidylinositol 4-kinase type 2-alpha (Homo sapiens), Q9BTU6. purified PI4K2A, ADP-Glo luminescence, 1 h; active compounds read low. activity change, negative = inhibition, % at 76.9 µM. hit rate 0.13% among 420,000. AID 1346378, 2018; in the data active = activity change below about -50%; inconclusive = mostly about -30% to -49%;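 also: -100% = wells without enzyme as full effect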
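Compounds are screened against recombinant PI4K2A using PI as substrate and ATP, the latter dispensed at 300 microM. Reactions run one hour at ambient temperature before ADP-Glo detection; full inhibition defined by wells lacking enzyme.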
pAkt inh – HTS Assay for Inhibitors of Akt Phophorylation: Primary Screen. Neuro2A IGF-stimulated pAkt S473 HTRF, 20 min; active compounds read low. activity change, % for hits at 50 µM. hit rate 0.32% among 360,000. AID 651550, 2012; in the data active = activity change below about -80%; inconclusive = mostly about -51% to -80%
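Single-point screen (50 µM final compound) in Neuro2A cells stimulated 20 min with 6 nM IGF at 37 deg C. After lysis, Ser473-phosphorylated Akt read by HTRF (ex 330 nm, em 615/665 nm) as the 665/615 ratio.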
* hit, by the source's call; i = inactive; ? = inconclusive; . = no result shown. Most compounds without a hit are left out; they make up all but 1.8% or so of the library. Rule as the data show it, unless noted: active = activity change below about -65%; inconclusive = mostly about -30% to -63%; inactive = weaker than that. Unless noted, % is scaled to controls: 0 for no effect and ±100 for the full control effect.

SMILES	CtBP-E1A blk	PI5P4K alpha inh	Six1-Eya2 inh	PI4K2A block	pAkt inh
COc1ccc(OC)c(NCc2nnc(-c3ccccc3)o2)c1	-11.9	-1.7	-14.8	1.4	i
CC1=C(C(=O)OCC2CCCO2)C(c2ccccc2Cl)NC(=O)N1 (stereo unspecified)	5.4	1.0	7.8	4.8	-98.7%*
c1ccc(-c2nc3nonc3c3nc4ccccc4n23)cc1	3.5	.	-9.3	-1.2	i
COc1ccc(N=Nc2nc(-c3ccccc3)c(-c3ccccc3)[nH]2)cc1	1.7	1.7	-69.8*	6.2	i
NC(=S)N/N=C/c1ccc(C(F)(F)F)cc1	-8.8	-11.4	0.3	-3.8	i
COc1ccccc1Cc1c(-c2ccco2)nc2ccc(Cl)cn12	-10.6	?	-20.4	-18.2	i
Oc1ccccc1N=Nc1nc(-c2ccccc2)c(-c2ccccc2)[nH]1	?	-11.3	-66.6*	-1.6	i
C1=CC2c3ccccc3NC(c3ccncc3)C2C1 (stereo unspecified)	?	-57.4*	-15.9	-12.4	i
CC(C)C(=O)NC(c1ccco1)c1ccc2cccnc2c1O (stereo unspecified)	-90.8*	-4.3	-93.1*	-7.9	i
Cc1c(Nc2cc(Cl)c3nonc3c2[N+](=O)[O-])c(=O)n(-c2ccccc2)n1C	.	0.8	-88.5*	?	i
CC(=O)Nc1ccc(NC(=O)CN(c2cccc(C)c2)S(C)(=O)=O)cc1	10.5	.	-1.0	-1.9	i
Cc1ccc(C(Nc2ccccn2)c2ccc3cccnc3c2O)cc1 (stereo unspecified)	.	.	.	2.0	.
Cc1ccc(Nc2nc(N)nc(CN3CCN(Cc4ccc5c(c4)OCO5)CC3)n2)cc1	10.7	7.2	-8.9	-4.0	i
Clc1ccc(/C=N/Nc2ncnc3ccccc23)cc1Cl	6.2	-0.6	4.6	-2.9	i
CCC(/C=C1\Sc2ccc(OC)cc2N1CC)=C\c1sc2ccc(OC)cc2[n+]1CCCS(=O)(=O)[O-]	-22.9	?	?	-16.3	i
c1coc(-c2nnc(NC3=NCCC3)o2)c1	-2.9	0.6	-5.4	-6.1	i
CC1(C(=O)NS(=O)(=O)c2ccc(C#N)cc2)CCN1C(=O)CC1CCCCC1 (stereo unspecified)	31.1	-0.1	17.3	-1.8	i
O=c1c2c(-c3ccccc3)csc2ncn1/N=C/c1ccc(O)c([N+](=O)[O-])c1	.	-22.1	1.5	-4.7	i
CC(NC(=O)c1cc(S(=O)(=O)N2CCOCC2)cn1C)c1ccccc1 (stereo unspecified)	7.7	-2.3	5.2	-0.7	i
Cc1ccc(CNC(=O)[C@H](C)[C@H]2C[C@]2(C)[C@H](NC(=O)OCc2ccccc2)c2ccccc2)o1	-3.5	-52.0*	-3.7	0.5	i
CC(=O)Nc1ccc(NC(=O)C2Cc3c(-c4cccc(F)c4)ccnc3O2)cc1 (stereo unspecified)	4.1	-2.9	-0.5	-4.6	i
Brc1ccc(-c2nn3c(-c4ccco4)nnc3s2)o1	?	.	?	-2.7	i
Cc1ccnc(Nc2nc(-c3c(C)nc4sccn34)cs2)c1	-78.3*	-20.1	-68.1*	4.0	.
CC(O)CNc1nc2c(c(=O)n(C)c(=O)n2C)n1CCc1ccccc1 (stereo unspecified)	1.7	5.0	-0.4	-0.4	-111.5%*
Nc1ccc2cc3[nH]c4cc(N)ccc4c3nc2c1	5.3	-58.9*	?	-14.8	i
SMILES	CtBP-E1A blk	PI5P4K alpha inh	Six1-Eya2 inh	PI4K2A block	pAkt inh
O=C(O)c1ccccc1S(=O)(=O)Cc1ccccc1	-9.5	.	-0.3	-1.8	i
CCC1CCCCN1CCCNC(=O)c1ccc2c(c1)c(C)c(C)n2CC (stereo unspecified)	-18.8	2.0	-22.7	-11.9	i
COc1ccc(Nc2nc3ccccc3c(=O)[nH]2)cc1	5.7	-27.6	1.8	-2.4	i
Cc1ccc(S(=O)(=O)Nc2cc(Cl)c(O)c3ncccc23)cc1	-89.0*	?	-90.1*	?	i
C/C(Cl)=C/Cn1c(N2CCCC2)nc2c1c(=O)[nH]c(=O)n2C	-0.2	-0.8	0.7	3.0	i
CCC(=O)NC(c1ccc(OC)c(OC)c1)c1cc(Cl)c2cccnc2c1O (stereo unspecified)	-85.1*	5.5	-81.7*	-20.9	i
CC(/C=C/c1ccco1)=N/NC(=O)Cc1cccs1	0.1	-52.0*	-6.1	-21.5	i
CCOc1ccc(-c2noc(CCC(=O)NCCc3ccccc3)n2)cc1OC	-65.5*	5.7	6.7	-0.8	i
Cc1ccc(Nc2nc(-c3c(C)nc4ccccn34)cs2)cc1	-17.0	-2.9	-16.3	2.7	i
CSc1nsc(SCC(=O)Nc2ccc(C(=O)O)cc2)n1	1.1	-51.0*	7.2	1.5	i
CCCc1nc2ccc(NC(=O)NCCC(=O)OCC)cc2c(=O)n1Cc1cccc(Cl)c1	-3.7	-5.9	1.9	-2.0	i
Nc1c(/C=C2/C=CC(=O)C(O)=C2)c(=O)nc2sc(CC(=O)N3CCCCC3)nn12	.	-11.2	27.6	-6.1	i
CC(C)CC(N)c1csc(Nc2cnccn2)n1 (stereo unspecified)	-75.1*	-1.1	?	-1.9	.
COc1cc(/C=N/NC(=O)c2ccc(NS(=O)(=O)c3cccs3)cc2)cc(OC)c1O	.	-59.8*	?	-2.3	i
CCOC(=O)C1C(=O)NC(N2CCN(Cc3ccccc3)CC2)=NC1c1ccccc1 (stereo unspecified)	-4.0	.	-13.5	-9.5	-86.6%*
CCCCn1c(=S)[nH]c2c(=O)n(C)c(=O)n(C)c21	-6.1	-73.1*	-7.2	4.8	i
N=C1/C(=C\c2coc3ccc(O)cc3c2=O)C(=O)N=C2SC=CN12	-89.8*	-69.5*	-80.4*	-2.5	i
O=c1c2c(-c3ccccc3)csc2ncn1/N=C/c1cccc([N+](=O)[O-])c1O	-72.2*	-102.9*	?	6.3	i
CCc1nnc(NC(=O)C2Cc3ccccc3CN2S(=O)(=O)c2cccs2)s1 (stereo unspecified)	-26.8	?	-21.6	-9.4	i
COc1cccc(NC(=O)CN2CCN(c3ccccc3F)CC2)c1	3.2	-5.0	-1.1	-0.7	-109.9%*
COc1ccccc1/C=N\Nc1ccccc1[N+](=O)[O-]	0.0	11.4	-19.0	-5.5	i
Cc1ccc(-n2nc3ccc(N)cc3n2)c(C)c1	.	3.5	5.4	7.1	i
COc1ccc(/C=N/NC(=O)CSCC(=O)Nc2ccccc2)cc1	-4.7	-2.2	-4.5	4.7	i
Cc1ccnc(Nc2nc(-c3ccccc3)cs2)c1	.	11.2	5.3	-6.0	i
COC(=O)CNC(=O)COC(=O)/C=C/c1ccc2ccccc2n1	-8.5	1.8	-2.6	-2.1	i
